These results are taken from the supplement of paper PMC10105736.

What all share (assay): MAPPIT interaction score (arbitrary units); higher = stronger binary interaction signal, active = hit call of the paper
One assay has as its target ATPCL. The settings on record: MAPPIT configuration: N-N. The method, then:
(§1)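 MAPPIT in HEK293T cells: Drosophila bait and prey ORFs (from the FlyBi ORF collection) were co-transfected in quadruplicate, with two wells stimulated by erythropoietin. Interaction-dependent JAK-STAT activation was read out with a STAT-responsive firefly luciferase reporter. Positive calls use the 99th percentile of random reference set (RRS) scores within each batch […]. Batches Dvs01 and Dvs02 used the N-N configuration and Dvs04 the N-C configuration. Pairs come from FlyBi screens, CuraGen, DPiM, Finley Y2H, Lit-BM-16, Lit-BS-16 and RRS.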

The target of a further assay is Cka. The settings on record: MAPPIT configuration: N-N; pair source set: Curagen_low_conf. The method, then:
as §1

Another assay concerns the target CycK. The settings on record: MAPPIT configuration: N-N; pair source set: Finley_Y2H. Here is the method: as §1
The target of the next assay is Dsp1. The settings on record: pair source set: RRS. Here is the method:
as §1

The target of the next assay is Fkbp12. The settings on record: MAPPIT configuration: N-N; pair source set: Lit-BS-16. The method, then: as §1
The next assay concerns the target dod. The settings on record: MAPPIT configuration: N-N; pair source set: screen_1. Here is the method:
as §1

Another assay concerns the target eIF4E3. The settings on record: MAPPIT configuration: N-N; pair source set: Curagen_high_conf. Here is the method:
as §1

In another assay the target is 7B2. The settings on record: MAPPIT configuration: N-N; pair source set: Finley_Y2H. Here is the method: as §1
The target in a further assay is CG10591. The settings on record: MAPPIT configuration: N-N; pair source set: Curagen_low_conf. The method, then: as §1
Another assay has as its target CSN7. The settings on record: MAPPIT configuration: N-N; pair source set: Lit-BM-16. Here is the method: as §1
The next assay has as its target PICK1. The settings on record: MAPPIT configuration: N-N; pair source set: screen_1. The method, then:
as §1

The target in the next assay is 14-3-3epsilon. The settings on record: pair source set: Lit-BM-16. Here is the method: as §1
For a further assay, the target named is hpo. The settings on record: MAPPIT configuration: N-N; pair source set: Lit-BM-16. Here is the method: as §1
The target of another assay is sd. The settings on record: MAPPIT configuration: N-C; pair source set: Lit-BM-16. Here is the method:
as §1

The target in another assay is AP-1mu. The settings on record: MAPPIT configuration: N-C; pair source set: screen_4. The method, then: as §1
The next assay has as its target HLH54F. The settings on record: MAPPIT configuration: N-N; pair source set: Curagen_low_conf. Here is the method:
as §1

The target in another assay is 128up. The settings on record: MAPPIT configuration: N-N; pair source set: DPIM. The method, then:
as §1

The target of the next assay is AP-2alpha. The settings on record: MAPPIT configuration: N-N; pair source set: DPIM. Here is the method: as §1
The next assay has as its target CG9667. The settings on record: MAPPIT configuration: N-N; pair source set: DPIM. The method, then:
as §1

Unmarked numbers belong to inactive results.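 Rule for the calls: active = MAPPIT score above the 99th percentile of random reference set scores in the same batch; inactive = at or below it.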
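Note: HEK293T cells with Epo stimulation, STAT-responsive firefly luciferase reporter, fold induction versus unstimulated cells divided by the larger fold induction of two negative controls lacking either bait or prey.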

B1: PAN3 (protein)
chain: MCSTYGLLSFEFSDTAAMDPIFFSPTNGIPSESKLATYMNRQNVATPSGYGLNNGFSLLNLDSPLNKKSQVTPQSPEFIPTRLGSTPNFYAPYHNAPMQLSNGLNGVNGLTAAAAAAAAAAAAAAAAVPSSTSSASSASVTISKTANGGASMLALQKTASIASVTIAQQQPQHPQKQQQHPPSVGGGAVSAASAPIAISGAPPNPAAAPFVSSMSAQTPLKGRGAMMRQESPTAAMISGAGPGEKSPPHGMTPHGASPIPSALPTSVHQENVGGTIYFYPTANAQNSQPVVNSMVVDGTHPALHGVSAVAPMSAGVPAAMMYTGHVYPGPSSNVVTMQPKTLLESAFFMPDEMRAEVLARNEISNLIMDAAEAAQHALPLEVENYHALYPLEPPAQPLHAKLTFPATTYRATHNTTGYKYCLRRIHGFRLQSTKCMTLVEMWKKLQHTNVVQLREVFTTKAFGDNSLVLVYDYHPGSQTLLAKYFTPAPETNGYTDPFQGEARPFSHKSNMQRTSNGPLLPEATIWSIIMQLTAGLKAIHHAGLACKVLDPTKIIVTGKRVRFSSCCISDITQFDPNASNPLALVNMHQQDDLTALGRLVLALACRCLQSVQRDNVQSSIDMVTRNYSTDLRNFIVYLFTTNNRRSVTDLMPMIGARFYTQLDALQSKIDMQEDELAKEMENGRLYRILVKLNSINERPDFNLDCTWSETGDRYMLKLFRDYLFHSVTEDGRPWLDHAHIVQCLNKLDAGSIERVQLMSRDEQSVLIVSYAELKNCLENAFSELMSSAAN
Turning to B1, the MAPPIT interaction score is 0.129 with ATPCL (pair source set: Curagen_high_conf); 0.112 with ATPCL (pair source set: Lit-BS-16); -0.663 in the assay with Cka; 3.73 (active) in the assay with CycK; 0.178 with Dsp1 (MAPPIT configuration: N-C); -0.667 with Dsp1 (MAPPIT configuration: N-N). The MAPPIT interaction score with Fkbp12 is 1.71; in the assay with dod, 2.85 (active); with eIF4E3 it was 2.53 (active).

B2: CSN4 (protein)
chain: MAANYGISTAALRSQLMGLINFTGTHKDQADKYRQLLKTVLTNTGQELIDGLRLFVEAIVNEHVSLVISRQILNDVGSELSKLPDDLSKMLSHFTLEKVNPRVISFEEQVAGIRFHLANIYERNQQWRDAATVLVGIPLETGQKQYSVECKLGTYLKIARLYLEDNDSVQAELFINRASLLQAETNSEELQVLYKVCYARVLDYRRKFIEAAQRYNELSYRKIVDQGERMTALKKALICTVLASAGQQRSRMLATLFKDERCQHLPAYGILEKMYLERIIRRSELQEFEALLQDHQKAATSDGSSILDRAVFEHNLLSASKLYNNITFEELGALLDIPAVKAEKIASQMITEGRMNGHIDQISAIVHFENRELLPQWDRQIQSLCYQVNSIIEKISVAEPDWMDNLN
Take B2: the MAPPIT interaction score in the assay with 7B2 was -0.195; in the assay with CG10591, 0.0604; with CSN7, 4.26 (active); with PICK1, 2.03.

B3: yki (protein)
chain: MLTTMSASSNTNSLIEKEIDDEDMLSPIKSNNLVVRVNQDTDDNLQALFDSVLNPGDAKRPLQLPLRMRKLPNSFFTPPAPSHSRANSADSTYDAGSQSSINIGNKASIVQQPDGQSPIAAIPQLQIQPSPQHSRLAIHHSRARSSPASLQQNYNVRARSDAAAANNPNANPSSQQQPAGPTFPENSAQEFPSGAPASSAIDLDAMNTCMSQDIPMSMQTVHKKQRSYDVISPIQLNRQLGALPPGWEQAKTNDGQIYYLNHTTKSTQWEDPRIQYRQQQQILMAERIKQNDVLQTTKQTTTSTIANNLGPLPDGWEQAVTESGDLYFINHIDRTTSWNDPRMQSGLSVLDCPDNLVSSLQIEDNLCSNLFNDAQAIVNPPSSHKPDDLEWYKIN
For the molecule B3, the MAPPIT interaction score is 2.04 with 14-3-3epsilon (MAPPIT configuration: N-C), 2.25 with 14-3-3epsilon (MAPPIT configuration: N-N), 0.208 with hpo and 0.32 in the assay with sd.

B4: TfIIB (protein)
chain: MASTSRLDNNKVCCYAHPESPLIEDYRAGDMICSECGLVVGDRVIDVGSEWRTFSNEKSGVDPSRVGGPENPLLSGGDLSTIIGPGTGSASFDAFGAPKYQNRRTMSSSDRSLISAFKEISSMADRINLPKTIVDRANNLFKQVHDGKNLKGRSNDAKASACLYIACRQEGVPRTFKEICAVSKISKKEIGRCFKLTLKALETSVDLITTADFMCRFCANLDLPNMVQRAATHIAKKAVEMDIVPGRSPISVAAAAIYMASQASEHKRSQKEIGDIAGVADVTIRQSYKLMYPHAAKLFPEDFKFTTPIDQLPQM
For the molecule B4, the MAPPIT interaction score in the assay with AP-1mu was 1.05; in the assay with HLH54F, -0.376.

B5: mod (protein)
chain: MAQKKAVTVKGKKATNGEEKPLAKRVTKSTKVQEEETVVPQSPSKKSRKQPVKEVPQFSEEDESDVEEQNDEQPGDDSDFETEEAAGLIDDEAEEDEEYNSDDEEDDDDDELEPGEVSKSEGADEVDESDDDEEAPVEKPVSKKSEKANSEKSEENRGIPKVKVGKIPLGTPKNQIVFVTNLPNEYLHKDLVALFAKFGRLSALQRFTNLNGNKSVLIAFDTSTGAEAVLQAKPKALTLGDNVLSVSQPRNKEENNERTVVVGLIGPNITKDDLKTFFEKVAPVEAVTISSNRLMPRAFVRLASVDDIPKALKLHSTELFSRFITVRRISQESISRTSELTLVVENVGKHESYSSDALEKIFKKFGDVEEIDVVCSKAVLAFVTFKQSDAATKALAQLDGKTVNKFEWKLHRFERSTSGRAILVTNLTSDATEADLRKVFNDSGEIESIIMLGQKAVVKFKDDEGFCKSFLANESIVNNAPIFIEPNSLLKHRLLKKRLAIGQTRAPRKFQKDTKPNFGKKPFNKRPAQENGGKSFVKRARF
For B5, in the assay with 128up, the MAPPIT interaction score is -0.0936.

B6: CG10417 (protein)
chain: MGAYLSHPKTDKTSTDQFNELLAVGASSMQGWRNSQEDAHNSILNFDNNTSFFAVYDGHGGAEVAQYCADKLPHFLKNLETYKNGQFEVALKEAFLGFDKTLLDPSIVSILKILAGEHNFVDAEADDYEEEDLAELQEESNLPLNEVLEKYKGLPQKKDLDLKSSDHKENFKMRSPYFRGRRAAALAAEATNKAVMDPSAKPDGSSTSAAAAAAALSADGVANSRNPSNVVNPMAGADSNTTTSINDLSTKNAALKDDSVNDQNEGSNGTDFKHTLVSSSNKKLFATGSNDMTELNQSSKNEFTNSSTSKEFERNINSSQDDEFTDDDADYEENDNVKSPDTSSAESSDCTENDDDGDEDGNEDSDEEETDEDQMANDNFCANMIEEPGKDSGCTAVVCLLQGRDLYVANAGDSRCVISRSGQAIEMSIDHKPEDDEEASRIIKAGGRVTLDGRVNGGLNLSRALGDHAYKTNVTLPAEEQMISALPDIKKLIITPEDEFMVLACDGIWNYMSSEEVVEFVRCRLKDNKKLSTICEELFDNCLAPNTMGDGTGCDNMTAVIVQFKKKLQELQSTIPPNQTEDKLLKTSENVSHSLNDQSASKRCASQNADADDEILEKNNSKRLKTDLEQENIKDRTPSPSNQNEDPTQKAIKEVTIIVSSS
As for B6, the MAPPIT interaction score is 0.508 in the assay with AP-2alpha and 0.00387 in the assay with CG9667.
